Source: PubChem BioAssay AID932 (The Scripps Research Institute Molecular Screening Center, 2007)
Among all 200,000 compounds or so, about 5,100 (2.5%) were called active. This is one part of a sample in which actives are shown more often than they occur.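 Rule for the calls: active = activation above the screen-wide mean activation plus 3 SD (cut at about 130% in these data); inactive = the rest.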

Assay: potentiators of IFN-gamma driven STAT1 reporter – cell-based, HTS, luciferase reporter, primary screen (AID 932);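 note: raw ratio to IFN-gamma control signal so 100% means no change and 0% no light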
Conditions: NIH 3T3 STAT1-luciferase reporter, luminescence, at 5.5 µM, stronger effect = higher value, 100% = IFN-gamma alone, no compound

Activation (% of control), inactive:
CC(C)c1nc(CNC(=O)CC2C(=O)NCCN2Cc2ccoc2)cs1 (stereo not given) 101%, Cc1ccc(-c2cc(C(=O)N3CCc4ccccc4C3)no2)cc1 97.3%, CCC(=O)N1c2ccc(S(=O)(=O)CCC(=O)N3CCN(c4ccccc4)CC3)cc2CC1C (stereo not given) 101%, COC(=O)c1ccc(CN2CCN(CCCc3ccccc3)C(CCO)C2)cc1 (stereo not given) 96.7%, CCOc1cccc(C(=O)Nc2cccnc2)c1 101%, Cc1cc(Oc2ccccc2)nc(N2CCOCC2)n1 100%, COc1cc(C(=O)NCc2ccc3c(c2)cc(C)n3C)cc(OC)c1OC 89.2%, CCc1nnc(NS(=O)(=O)c2ccc(NC(=S)NC(=O)c3cccs3)cc2)s1 109%, CCOC(=O)C1(Cc2ccc(Cl)cc2)CCN(C(=O)C2=NNC(=O)CC2)CC1 96.4%, Cc1cccc(C)c1NC(=O)C1CCCN1C(=O)OC(C)(C)C (stereo not given) 104%, CC(=O)c1cccc(NC(=O)Nc2ccc(C)cc2)c1 118%, CC(=O)OC(COc1ccc(F)cc1)Cn1cnc2ccccc21 (stereo not given) 103%, CCOC(=O)c1oc2c(CN3CCN(CCO)CC3)c(O)c(CC)cc2c(=O)c1-c1nc2ccccc2s1 104%, Cc1ccc(NC(=O)Cn2c(=O)n(CCC(=O)NC3CCN(Cc4ccccc4)CC3)c(=O)c3ccccc32)cc1 101%, CN(C)c1ccnc(Nc2ccc(F)cc2)c1C#N 98.2%, CC(NC(=O)Nc1ccc2c(c1)OCO2)c1ccncc1 (stereo not given) 97.9%, O=C(Nc1ccc2nccnc2c1)c1ccco1 127%, CC(/C=N/NC(=O)c1ccncc1)=C\c1ccco1 98.5%, Cc1cc(C)c2nc(NC(=O)c3ccc4c(c3)OCO4)sc2c1 98.5%, COC(=O)C1=C(N)Oc2c(oc(CO)cc2=O)C1c1c(F)cccc1Cl (stereo not given) 95.5%, CCCNC(=S)N1CCCC(c2nc3ccccc3[nH]2)C1 (stereo not given) 94.6%, Cc1cccc(C(=O)N2CCCN(C(=O)c3cccc(C)c3)CC2)c1 103%, CCOC(=O)CCNC(=O)N1CCCC(C(=O)c2ccccc2SC)C1 (stereo not given) 92.5%, O=C(OCC(=O)c1c[nH]c2ccccc12)c1cccc(O)c1 93.7%, O=C(CN(CC1CCCO1)C(=O)CNS(=O)(=O)c1ccc(F)cc1)NCc1ccco1 (stereo not given) 109%, O=C(Nn1c(-c2ccccc2)nc2ccccc2c1=O)c1ccc([N+](=O)[O-])cc1 95.4%, O=C(c1cccs1)n1nc(NCc2ccccc2)nc1NCc1ccccc1 107%, CN1CCN(S(=O)(=O)c2ccc(NC(=O)c3ccco3)cc2)CC1 98.8%, CCOn1c(=O)c(=O)n(O)c2ccccc21 95.6%, Cc1occc1C(=O)NNC(=S)NCC(C)C 102%, Cc1ccc(S(=O)(=O)N2CCC(C(=O)NCC3CCCO3)CC2)cc1 (stereo not given) 99.9%, COCCn1c(N)c(N(Cc2ccccc2)C(=O)C2CCCCC2)c(=O)[nH]c1=O 98%, CCCC(=O)N=c1sc2cccc(F)c2n1C 114%, O=C(CSc1nnc2ccccn12)c1ccccc1 123%, COc1cc(N=Cc2c(O)[nH]c3ccccc23)cc(OC)c1OC 115%, Cc1ccc(-c2cc(C(=O)N/N=C/C=C/c3ccco3)c3ccccc3n2)cc1C 78.9%, Cc1ccc(S(=O)(=O)N2CCOCC2)cc1C(=O)OC1CCCCC1=O (stereo not given) 97%, COc1ccc(OC)c(N=Cc2c(O)[nH]c3ccccc23)c1 115%, COc1ccc(C2(CNC(=O)Cc3ccc(OC)c(OC)c3)CCCC2)cc1 94.7%, Cc1cccc(-n2cnc(C(=O)NNC(=S)Nc3ccccc3)c2)n1 92%, CCCC(=O)Nc1cccc(-c2cn3ccsc3n2)c1 108%, CCc1c(C)sc(NC(=O)/C=C/c2ccc3c(c2)OCO3)c1C(=O)OC 96.1%, CN(Cc1ccccc1)C(=O)CCc1ccccc1 104%, Cc1cccc(C)c1N1CCN(S(=O)(=O)N2CCCCC2)CC1 96.7%, COc1cccc(/C(C)=N/Nc2ncc(Cl)cc2Cl)c1 126%, COc1ccc2nc(Nc3nc4ccc(NC(C)=O)cc4s3)sc2c1 109%, O=C(C[n+]1ccccc1)N/N=C/c1ccc(O)cc1 97.6%, O=C(Nc1ccn(Cc2ccc(F)cc2)n1)c1ccncc1 94.9%, Cc1ccc(C2=Nc3c(ccc4ccccc34)C(c3ccncc3)=NN2)cc1 37.3%, CC(=O)c1cnc(-c2ccccc2)s1 116%, COc1ccc2[nH]c(=O)c(-c3noc(-c4ccc(F)cc4)n3)cc2c1 114%, O=C(COC(=O)c1ccc2c(c1)OCCO2)NCc1ccccc1 101%, Clc1cccc(CN2COc3c(cc(Cl)c4cccnc34)C2)c1 94.3%, CCn1nc(C(=O)OCC(=O)N2c3ccccc3CC2C)c2ccccc2c1=O (stereo not given) 94.7%, CCOC(=O)C(C)n1cnc2sc(C)c(C)c2c1=O (stereo not given) 105%, COc1ccccc1-c1nc(SC)n[nH]1 103%, Cc1ccc(S(=O)(=O)N(NC2=NS(=O)(=O)c3ccccc32)C(=O)c2ccccc2)cc1 106%, Cc1ccc([N+](=O)[O-])c(OCCCNCC(C)O)c1 (stereo not given) 101%, O=C(NC1CCCC1)c1ccc(Br)s1 108%, COC(=O)C1=CN(Cc2ccc(OC)c(OC)c2)C=C(C(=O)OC)C1c1cccs1 45.2%, NS(=O)(=O)c1ccc(NC(=S)Nc2ccc(Br)c(Cl)c2)cc1 94.5%, CCCCn1c(=O)c(C(C)=O)c(O)c2ccccc21 95.7%, Cc1ccnc(NC(=O)c2ccco2)n1 101%, Cn1cccc1C(C#N)c1ccccc1C#N (stereo not given) 100%, O=C(NCc1ccccc1)C1=C[C@@H](c2ccc(C(F)(F)F)cc2)C[C@@H](OCc2ccc(CO)cc2)O1 106%, O=C1NC(c2cccc(Cl)c2)Nc2ccccc21 (stereo not given) 107%, NS(=O)(=O)c1ccc(NC(=O)COC(=O)c2ccc(Cl)nc2)cc1 103%, Cc1ccc2nc(SCc3cn4c(C)cc(C)nc4n3)[nH]c2c1 96.4%, CNC(=S)Nc1ccc([N+](=O)[O-])cc1 96.9%, CC(=O)c1c(C)[nH]c(C(=O)OCC(=O)NCCC(C)C)c1C 86.3%, Cc1cccc(NC(=O)Nc2nnc(-c3ccccc3)o2)c1 99.5%, CCCNC(=O)c1ccc(Cl)c(Cl)c1 98.4%, Cc1ccc(OCCOCCOc2ccc(Br)cc2/C=N\NC(=O)c2ccncc2)cc1 102%, CCNC(=S)N1CCC(c2nc3cc(C)c(C)cc3[nH]2)CC1 96.7%, COc1cccc(-n2nc(C(=O)N3CCN(Cc4ccccc4)CC3)c3ccccc3c2=O)c1 99.9%, CCOc1ccc2nc(/N=C/c3nc(-c4ccccc4)oc3O)sc2c1 104%, O=C(NCc1ccc2c(c1)OCO2)c1ccc(Cl)s1 99.1%, O=C(Nc1ccc2nc3n(c(=O)c2c1)CCCCC3)c1ccccc1Cl 101%, O=C(Nc1nc(-c2ccc(-c3ccccc3)cc2)cs1)c1cnccn1 113%, Cc1ccc(NC(=O)c2cccs2)cc1S(=O)(=O)N(C)C 101%, CC(=O)c1cnc(SCC(=O)O)nc1C 108%

Activation (% of control), active:
CCS(=O)(=O)n1nc(-c2ccccc2)nc1SCc1ccccc1 130%, Cc1ccc(C(=O)COC(=O)c2cccc(N3C(=O)c4c(C)nc5ccccc5c4C3=O)c2)cc1C 149%, Fc1ccc2nc(Nc3nc4c(s3)CCCC4)sc2c1 162%, O=C(Nc1ccc(Cl)cn1)c1cnn2cccnc12 153%, O=C(OCc1ccccc1F)c1ccc2c(c1)OCCO2 139%, N#CC(=C1SC=CS1)c1nc(-c2ccccc2)cs1 133%, COc1ccc(-n2ncc3c(N4CCCc5ccccc54)ncnc32)cc1 187%, O=C(Nc1nnc(C2CC2)s1)c1ccccn1 129%, CC(OC(=O)c1ccc2ccccc2n1)C(=O)c1ccccc1 (stereo not given) 138%, Cc1cccc(OC(=O)c2sc3ncn(C)c(=O)c3c2C)c1 134%, CC(=O)c1sc(NC(=O)c2ccc(C)cc2)nc1C 161%, O=C(NC1CC1)c1ccc(-c2ccccc2)cc1 131%, CN(C)CCN=c1cc(-c2ccccc2)oc2ccc(Cl)cc12 148%, NS(=O)(=O)c1ccc(Nc2nc(-c3ccccc3)cs2)cc1 131%, OCCCN1c2ccccc2Nc2nnc(-c3ccccc3)cc21 156%, Cc1cccc(-c2noc(-c3ccc(F)cc3)n2)c1 152%, Cc1cc(C(=O)NNC(=S)Nc2ccccc2C)cs1 130%, CSc1nc2ccc(NC(=O)c3c(F)cccc3F)cc2s1 145%, COc1ccc(-n2nnnc2-c2nc3ccccc3s2)cc1 166%
